Screening results (PubChem BioAssay)
MEKK2 mut-MEK5 = signal of MEK5 binding to mutant human MEKK2 PB1 domain. bead flow cytometry, Alexa488-MEK5 binding to MEKK2 mutant. percent response, % at 10 µM. hit rate 0.35% among 290,000; in the data active = percent response above about 24%, passing the limit was not always enough
MEKK2 WT-MEK5 = raises or lowers MEK5 binding to wildtype human MEKK2 PB1 domain | Q9Y2U5 | bead flow cytometry, Alexa488-MEK5 binding to MEKK2 WT; actives lie on both sides | binding response (% of control), % at 10 µM | hit rate 1.1% among 290,000 | AID 1531; in the data active = binding response below about 67% or above about 130%
GRK2 inh = inhibitors of human GRK2 displacing RNA aptamer | P25098 | bead flow cytometry, FAM-aptamer displacement from GRK2 | inhibition of aptamer binding, % at 10 µM | hit rate 0.59% among 330,000;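 active = inhibition of aptamer binding above 40%, roughly 3 SD of noise, on plates passing a quality check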;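 note: median bead fluorescence of bound FAM aptamer so fluorescent compounds give negative values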
Target sequence (P25098 whole entry, looked up): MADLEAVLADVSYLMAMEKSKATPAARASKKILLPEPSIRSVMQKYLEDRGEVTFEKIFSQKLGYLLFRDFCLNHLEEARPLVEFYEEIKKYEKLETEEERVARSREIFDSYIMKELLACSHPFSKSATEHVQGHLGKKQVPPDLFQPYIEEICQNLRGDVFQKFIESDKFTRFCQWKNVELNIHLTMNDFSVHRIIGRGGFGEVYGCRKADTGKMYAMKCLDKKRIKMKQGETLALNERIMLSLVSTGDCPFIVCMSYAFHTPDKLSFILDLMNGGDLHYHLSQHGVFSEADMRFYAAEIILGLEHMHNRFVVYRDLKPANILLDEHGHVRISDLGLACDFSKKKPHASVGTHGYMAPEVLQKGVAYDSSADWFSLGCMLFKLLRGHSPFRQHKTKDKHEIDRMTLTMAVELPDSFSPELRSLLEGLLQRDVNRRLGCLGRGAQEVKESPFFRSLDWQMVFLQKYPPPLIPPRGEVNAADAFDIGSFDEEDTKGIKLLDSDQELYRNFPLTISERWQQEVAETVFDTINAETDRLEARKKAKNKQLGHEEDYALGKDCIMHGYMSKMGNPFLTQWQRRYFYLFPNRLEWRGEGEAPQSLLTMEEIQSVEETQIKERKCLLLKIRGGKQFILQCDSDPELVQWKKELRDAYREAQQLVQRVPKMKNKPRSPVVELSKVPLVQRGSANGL
MEKK3 PB1 HTS = modulators (inhibitors or enhancers) of MEK5 binding to human MEKK3 PB1 domain | Q99759 | bead-based flow cytometry, Alexa488-MEK5 binding to MEKK3; actives lie on both sides; 0 = blocked by unlabeled MEK5, 100 = vehicle | binding response (% of control), % at 10 µM | hit rate 1.4% among 290,000 | AID 1529;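 active = binding response more than 3 SD above or below the average of its plate-row segment, actives on both sides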;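 note: Alexa488 bead fluorescence after subtracting the streptavidin-only scavenger bead signal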
MEKK2wt confirm = raises or lowers MEK5 binding to wildtype human MEKK2, retest; hit rate 2.4% among 5,900; binding response (% of control), % at 10 µM; bead flow cytometry, Alexa488-MEK5 binding to MEKK2 WT; actives lie on both sides; shares compounds with MEKK3 PB1 HTS; in the data active = binding response below about 16% or above about 210%; inactive = in between
MEKK2mut-MEK5 = signal of MEK5 binding to mutant human MEKK2, retest; percent response, % at 10 µM; shares compounds with MEKK3 PB1 HTS; hit rate 2% among 5,900; bead flow cytometry, Alexa488-MEK5 binding to MEKK2 mutant; in the data active = percent response mostly above about 71%, no sharp cut-off; inactive = mostly below about 38%;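 note: higher means compound restores mutant binding toward wildtype level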
MEKK3-MEK5 inh = MEKK3-MEK5 PB1 inhibition, single concentration confirmation | shares compounds with MEKK3 PB1 HTS | bead flow cytometry, Alexa488-MEK5 binding to MEKK3; active compounds read low | binding response (% of control), % at 10 µM | AID 1894 | hit rate 1.8% among 5,900;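 active = binding response below 72% of control, or above a set upper limit, though filed actives all read lower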;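 note: 100% = DMSO only wells and 0% = binding blocked by excess unlabeled MEK5; lower values mean stronger disruption of MEK5 binding to MEKK3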
GRK2 CP1 = human GRK2 inhibition confirmation, cherry pick 1; shares compounds with GRK2 inh; bead-bound GRK2, FAM-aptamer displacement, flow cytometry; aptamer displacement, % at 10 µM; hit rate 4% among 2,000; AID 504451;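 active = aptamer displacement above 40%, near three times the noise of non-fluorescent compounds, on plates passing quality checks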;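 note: negative values mostly reflect intrinsic compound fluorescence rather than true enhancement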
Aptamer quench 1 = counter-screen for GRK2 aptamer inhibitors: fluorescent aptamer quenchers | Fluorescent RNA aptamer beads, quenching, flow cytometry; active compounds read high | 110 tested, under 10 active | AID 504521 | fluorescence change (kMESF span), kMESF (test concentration not listed) | shares compounds with GRK2 inh;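 active = compounds whose bead fluorescence drops by more than 37 kMESF across the dose range, marking them as dye quenchers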
FAM quench CP1 = aptamer fluorescence quenching in GRK2 counter-screen | shares compounds with GRK2 inh | Carboxyfluorescein RNA aptamer on beads, flow cytometry quenching; active compounds read low | fluorescence response (% of DMSO), % at 10 µM | 2,000 tested, under 10 active | AID 504580;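 active = compounds that quench the bead-bound fluorescent RNA probe, cutting fluorescence to under half of the solvent control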;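 note: counterscreen run without GRK2 so only probe quenching by compound is measured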
An asterisk follows results filed as active; x = no result given; [ ] = remark or other dose. Hits are enriched below; roughly 2.5% of the tested compounds scored in any of these assays.

SMILES	MEKK2 mut-MEK5	MEKK2 WT-MEK5	GRK2 inh	MEKK3 PB1 HTS	MEKK2wt confirm	MEKK2mut-MEK5	MEKK3-MEK5 inh	others
COC(=O)C1=C(c2ccc(C(C)=O)cc2)C[C@@H]2CC[C@H]1N2C(=O)NCc1ccc(C(F)(F)F)cc1	x	x	1.0	x	x	x	x
CC1(C)C(C(=O)N2CCN(C(=O)c3ccccc3)CC2)C1(C)C	2.0	96.0	1.0	100.0	x	x	x
Cc1ccc2c(c1)C(c1ccccc1)NCC(=O)N2 (stereo not drawn)	-11.0	88.0	7.0	74.0*[inhibitor]	50.0	-16.0	90.0
NCCc1c[nH]c2ccccc12	11.0	138.0*	62.0*	92.0	113.0	9.0	103.0	GRK2 CP1=-6.5;FAM quench CP1=99.6
Cc1ccc2[nH]c(C)c(CCNCc3ccco3)c2c1	13.0	127.0	0.0	103.0	x	x	x
COC(=O)C1=C(c2cccc(Cl)c2)C[C@@H]2CC[C@H]1N2C(=O)N1CCCC1	x	x	3.0	x	x	x	x
O=c1[nH]c(O)c(C=Nc2ccccc2Sc2ccccc2)c(=O)[nH]1	-6.0	92.0	1.0	96.0	x	x	x
CCC1(C2=NCCN2)Cc2ccccc2O1 (stereo not drawn)	x	x	0.0	x	x	x	x
COc1c(C=C2C(=O)NC(=O)NC2=O)c(CCN(C)C(=O)c2ccccc2)cc2c1OCO2	-3.0	95.0	2.0	94.0	x	x	x
c1ccc(C2N3CCCN23)cc1 (stereo not drawn)	8.0	112.0	0.0	108.0	x	x	x
CN(C)[C@@H]1C(=O)C(C(N)=O)=C(O)[C@@]2(O)C(=O)C3=C(O)c4c(O)cccc4[C@@](C)(O)C3C[C@@H]12 (stereo partly drawn)	x	x	3.0	x	x	x	x
COc1ccccc1N1CCN(C2CCCN(C(=O)COc3ccccc3Cl)C2)CC1 (stereo not drawn)	-3.0	102.0	x	99.0	x	x	x
O=c1[nH]c(=S)[nH]c(O)c1/C=C1/C=c2ccccc2=N1	3.0	103.0	2.0	105.0	x	x	x
CN(C)c1ccc(/C=C/c2cc[n+](C)c3ccccc23)cc1	-31.0	x	x	70.0*[inhibitor]	95.0	-4.0	87.0
COc1cccc(N2C(=O)NC(=O)/C(=C/c3ccc4c(c3)Cc3ccccc3-4)C2=O)c1	-5.0	90.0	6.0	100.0	x	x	x
Cc1cc(=O)oc2c(C)c(OCC(=O)N3CCN(Cc4ccccc4)CC3)ccc12	4.0	102.0	0.0	101.0	x	x	x	GRK2 CP1=3.5;FAM quench CP1=102.1
C#CCN(C)C(C)Cc1ccccc1 (stereo not drawn)	3.0	61.0*[inhibitor]	0.0	69.0*[inhibitor]	99.0	-6.0	100.0
c1ccc2c(c1)CSc1ccccc1C2C1=NCCN1 (stereo not drawn)	34.0	112.0	4.0	109.0	x	x	x
CCOC(=O)C(O)(c1ccc(NC(=O)Oc2ccccc2)cc1)C(F)(F)F (stereo not drawn)	3.0	107.0	0.0	130.0*	107.0	10.0	103.0
CC[n+]1c(/C=C/C=C/c2ccc(N(C)C)cc2)sc2ccccc21	12.0	-5.0*	22.0	95.0	x	x	x
COc1ccccc1NC(=O)c1cn(CCC#N)nc1-c1cccc(Cl)c1	4.0	105.0	0.0	106.0	x	x	x
CN(C)c1ccc(/C=C/C=C/c2sc3ccccc3[n+]2C)cc1	8.0	4.0*	0.0	98.0	x	x	x
Cc1c(C)c2ccc(OCC(=O)N3CCN(Cc4ccccc4)CC3)cc2oc1=O	x	x	0.0	x	x	x	x
O=[N+]([O-])c1ccc2nc(N3CCNCC3)ccc2c1	3.0	112.0	1.0	108.0	x	x	x
COc1ccc2c(c1)c(C(=O)CN1CCN(C)CC1)c(C)n2Cc1ccccc1	23.0	141.0*	0.0	103.0	163.0	53.0	108.0
SMILES	MEKK2 mut-MEK5	MEKK2 WT-MEK5	GRK2 inh	MEKK3 PB1 HTS	MEKK2wt confirm	MEKK2mut-MEK5	MEKK3-MEK5 inh	others
COC(=O)C1=C(c2ccc(OC)c(OC)c2)C[C@@H]2CC[C@H]1N2C(=O)NC1CCCCC1	x	x	1.0	x	x	x	x
CCCNC(=O)c1c(N)n(CC2CCCO2)c2nc3ccccc3nc12 (stereo not drawn)	4.0	116.0	0.0	123.0*	102.0	0.0	103.0
CCOc1cccc(CNCCc2c(C)[nH]c3ccc(OC(F)(F)F)cc23)c1O	19.0	150.0*	0.0	104.0	177.0	48.0	104.0
Cc1cccc(OCC(=O)N2CCN(Cc3ccc([N+](=O)[O-])cc3)CC2)c1	-15.0	79.0	1.0	88.0	x	x	x
CC1(C)C(=O)CC[C@@]2(C)C1=CCC1C2CC[C@]2(C)C(=O)CCC12 (stereo partly drawn)	x	x	0.0	x	x	x	x
Cc1ccccc1-n1c(C)nc2sccc2c1=O	-18.0	3.0*[inhibitor]	5.0	2.0*[inhibitor]	106.0	6.0	106.0
CCOc1ccc(-c2cc(C)[n+](CCc3ccc(OC)c(OC)c3)c(-c3ccc(OCC)cc3)c2)cc1	37.0*	141.0*	0.0	113.0	51.0	-13.0	86.0
Cc1cc(C(=O)C[N+]23CCN(CC2)CC3)c(C)n1-c1ccc(Br)cc1	12.0	158.0*	0.0	146.0*	120.0	15.0	106.0
Cc1[nH]c2ccc(OC(F)(F)F)cc2c1CCNCc1cccc([N+](=O)[O-])c1	25.0*	148.0*	0.0	108.0	170.0	45.0	104.0
Cc1[nH]c2ccc(OC(F)(F)F)cc2c1CCNCc1ccc(Cl)cc1	37.0*	174.0*	0.0	101.0	195.0	43.0	106.0
O=C(NC(=S)N1C[C@H]2C[C@H](C1)c1cccc(=O)n1C2)c1ccc(Cl)cc1Cl	-1.0	100.0	0.0	101.0	x	x	x
Brc1ccc2c(c1)C(OC1CN3CCC1CC3)c1ccccc1CS2 (stereo not drawn)	13.0	156.0*	0.0	109.0	140.0	23.0	105.0
c1ccc2c(CN3CCCCCCC3)c[nH]c2c1	x	x	0.0	x	x	x	x
N#CC(C#N)=NNc1ccc(-n2ccc(C(F)(F)F)n2)cc1	-6.0	91.0	0.0	93.0	x	x	x
C[C@](N)(CCP(=O)(O)O)C(=O)O	x	x	3.0	x	x	x	x
CC[n+]1c(/C=C/N(C)c2ccccc2)sc2ccc(Cl)cc21	-14.0	54.0*[inhibitor]	92.0*	83.0	72.0	-9.0	88.0	GRK2 CP1=41.4*;Aptamer quench 1=25.5;FAM quench CP1=107.7
CCN1C(=O)NC(=O)/C(=C/c2cc(C)n(-c3sc(C)c(C)c3C#N)c2C)C1=O	1.0	102.0	0.0	130.0*	99.0	10.0	101.0
